Test results: ChEMBL document CHEMBL3433997, “St. Jude Leishmania screening dataset” (2016)

Columns and labels:
Type in all cases: functional
[1] = target: Solute carrier family 2, facilitated glucose transporter member 1 (Homo sapiens) (UniProt P11166); test: ST_JUDE_LEISH: Cytotoxicity at 2uM final concentration against transgenic Leishmania Mexicana promastigotes LmGLUT1 that are glucose transport deficient and complemented with the human glucose transporter GLUT1. Activity is measured by DNA content using SYBR green in vitro
Chain of Solute carrier family 2, facilitated glucose transporter member 1 (Homo sapiens) (P11166 whole entry): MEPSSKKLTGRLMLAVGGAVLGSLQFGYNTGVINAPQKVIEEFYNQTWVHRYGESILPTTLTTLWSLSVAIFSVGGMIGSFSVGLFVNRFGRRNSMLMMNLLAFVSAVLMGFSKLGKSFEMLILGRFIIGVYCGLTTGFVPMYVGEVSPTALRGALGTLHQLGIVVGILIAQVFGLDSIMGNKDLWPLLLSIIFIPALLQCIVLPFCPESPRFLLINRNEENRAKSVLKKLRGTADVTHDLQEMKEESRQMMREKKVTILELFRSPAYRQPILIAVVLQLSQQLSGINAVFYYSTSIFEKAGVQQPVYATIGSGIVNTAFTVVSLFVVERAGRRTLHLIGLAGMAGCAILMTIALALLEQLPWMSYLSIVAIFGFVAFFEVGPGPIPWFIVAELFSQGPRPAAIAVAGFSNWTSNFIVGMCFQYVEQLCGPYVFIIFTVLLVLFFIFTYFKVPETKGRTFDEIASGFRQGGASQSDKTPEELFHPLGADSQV

[2] = target: Hexose transporter 1 (Plasmodium falciparum) (UniProt O97467); test: ST_JUDE_LEISH: Cytotoxicity at 2uM final concentration against transgenic Leishmania Mexicana promastigotes LmPfHT that are glucose transport deficient and complemented with the Plasmodium falciparum hexose transporter. Activity is measured by DNA content using SYBR green in vitro
[3] = target: Glucose transporter (Leishmania mexicana) (UniProt O61059); test: ST_JUDE_LEISH: Cytotoxicity at 2uM final concentration against transgenic Leishmania Mexicana promastigotes LmGT2 that are glucose transport deficient and complemented with the L. Mexicana glucose transporter 2. Activity is measured by DNA content using SYBR green in vitro

| SMILES | inhibition [1] [%] | inhibition [2] [%] | inhibition [3] [%] |
| --- | --- | --- | --- |
| O=C(C=Cc1ccccc1)Nc1ccc(C#CC=Cc2ccc(NC(=O)C=Cc3ccccc3)cc2)cc1 | 2.7 | 2.84 | 2.16 |
| COc1ccc(-c2ccc(NC(=O)c3cccs3)cc2)cc1CN1CCCN(C)CC1 | 3.24 | 3.15 | -1.12 |
| CCCCNC(=O)[C@@H](NC(=O)c1ccc(O)c(-c2ccc(Cl)c(Cl)c2)c1)C(C)C | 4.49 | 4.37 | 3.47 |
| O=S(=O)(NCCN1CCCC1)c1ccc(-c2cccc(CNCc3ccsc3)c2)s1 | 5.4 | 2.42 | -1.72 |
| O=C(NCC1CCC(C(=O)NCCc2ccc(Cl)c(Cl)c2)CC1)c1ccc(O)c(-c2ccc(Cl)c(Cl)c2)c1 (stereo not given) | -0.17 | 0.8 | 1.89 |
| CN(C)CCCOc1ccc(CCCCc2ccc(Cl)cc2C(=O)c2ccccc2)cc1 | 13.3 | 10.2 | 7.71 |
| O=C(NC(Cc1ccccc1)C(=O)O)c1cc(=O)c2ccccc2o1 (stereo not given) | 0.32 | 1.17 | 0.99 |
| N#Cc1cccc(NC(=O)Nc2ccc(CC(=O)N3CCc4cc(Cl)c(N5CCN(C/C=C/c6ccccc6)CC5)cc43)cc2)c1 | 2.33 | 4.39 | 2.7 |
| O=C(NC1CCN(Cc2ccccc2)CC1)c1ccc2c(=O)n(Cc3ccc(Cl)cc3)c(=S)[nH]c2c1 | 0.69 | -0.17 | 1.31 |
| Oc1ccc(CCNCc2ccc(OCc3ccccc3)c(OCc3ccccc3)c2)cc1 | 75 | 76.6 | 68.5 |
| CC(CN(C)C)C(=O)Nc1ccc(-c2ccc(-c3nc4cc(C(F)(F)F)ccc4[nH]3)cc2)cc1 (stereo not given) | 12.9 | 11.6 | 9.66 |
| CC(=O)c1ccc(S(=O)(=O)N2CCC(C(=O)Nc3ccccc3N3CCCC3)CC2)cc1 | 0.87 | 0.67 | -0.38 |
| CCOc1ccc(-c2cc3nc(C4CCNCC4)c(C(=O)Nc4ccc(C)cc4Cl)cn3n2)cc1 | 4.75 | -0.08 | 1.29 |
| CCOc1cc(C=NNc2nc(C)cc(-n3nc(C)cc3C)n2)ccc1O | 1.32 | -0.22 | 3.45 |
| COc1ccc2nccc([C@@H](O)CN3CCC(NCc4nc5c(cc4F)SCC(=O)N5)C(F)C3)c2c1 (stereo not given in full) | 5.83 | 3.21 | 4.51 |
| NC(=O)c1ccc(C(=O)Nc2cccc(-c3ccc(-c4nc5cc(C(F)(F)F)ccc5[nH]4)cc3)c2)cc1 | -2.41 | -0.2 | -2.73 |
| COc1ccc(-c2ccc(S(=O)(=O)Nc3cc4c(cc3OC(C)C)CCN(C)CC4)cc2)cc1 | 1.81 | 2.48 | 1.21 |
| COc1ccc2c(NN=Cc3ccc(Cl)cc3)ccnc2c1 | 3.12 | 2.42 | 4.63 |
| N#Cc1ccc2c(c1)CN(CCCCNC(=O)c1ccc(-c3ccccc3)cc1)CC2 | 3.14 | 3.16 | 3.99 |
| COc1ccc2nc3cc(Cl)ccc3c(Nc3ccc(C(=O)O)cc3)c2c1 | 5.95 | -1.31 | 0.06 |
| COc1ccc(NC(=O)NC2CCN(CCCOc3cc(C)nc4ccccc34)CC2)cc1OC | 0.88 | 1.97 | -3.5 |
| COc1ccc(Cl)cc1-c1nc(C(=O)NCCN2CCCCC2)c(C(C)C)s1 | -3.64 | -0.2 | 3.06 |
| CCCNC(=O)c1cncc(-c2cccc(CNC3Cc4ccccc4C3)c2)c1 | -1.27 | -1.42 | -1.3 |
| O=C(NCCCc1ccccc1)c1csc(C2CCCN(C(=O)c3ccc(O)c(-c4cccc5ccccc45)c3)C2)n1 (stereo not given) | 0.14 | -0.18 | -0.59 |
| Cc1cc(N[C@@H](Cc2ccccc2)C(=O)Nc2ccccc2)nc(NCCc2ccccn2)n1 | 4.62 | 4.95 | 3.53 |
